Screens deposited in PubChem BioAssay by National Center for Advancing Translational Sciences (NCATS).
This excerpt belongs to a sample that is enriched for hits.
PKM2 inh = qHTS Assay for Inhibitors of Human Muscle isoform 2 Pyruvate Kinase; Pyruvate kinase PKM (Homo sapiens), P14618; purified PKM2, ATP generation, Kinase-Glo luminescence; Potency, µM (series often up to 57.5 µM), for the others: top-dose activity change, negative = inhibition, hits mostly inhibitors; hit rate 0.058% among 260,000; AID 1634, 2009; also: potency is read from the fitted curve at half-maximal effect; nearly all actives have a fitted effect of over 60% in size
Target sequence (P14618 whole entry, looked up, canonical isoform): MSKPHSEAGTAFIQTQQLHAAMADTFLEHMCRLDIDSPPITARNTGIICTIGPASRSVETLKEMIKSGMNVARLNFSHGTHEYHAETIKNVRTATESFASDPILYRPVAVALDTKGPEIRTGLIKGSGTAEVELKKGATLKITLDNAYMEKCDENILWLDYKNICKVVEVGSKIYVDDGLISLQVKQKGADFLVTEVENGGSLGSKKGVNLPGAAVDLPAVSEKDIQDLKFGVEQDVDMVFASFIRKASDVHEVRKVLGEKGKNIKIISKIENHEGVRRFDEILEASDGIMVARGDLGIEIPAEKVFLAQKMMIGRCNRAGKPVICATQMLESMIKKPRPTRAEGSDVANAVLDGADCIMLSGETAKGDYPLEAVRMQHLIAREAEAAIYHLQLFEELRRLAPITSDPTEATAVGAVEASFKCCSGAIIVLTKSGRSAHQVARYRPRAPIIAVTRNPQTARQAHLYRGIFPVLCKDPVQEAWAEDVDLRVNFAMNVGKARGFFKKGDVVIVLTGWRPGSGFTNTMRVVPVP
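Coupled luciferase luminescence (Kinase-Glo) detects ATP generated from 0.1 mM ADP and 0.5 mM PEP in imidazole buffer pH 7.2 with KCl, MgCl2; 1 h at room temperature. Enzyme at intermediate activity; normalized to uninhibited and no-enzyme controls.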
PKM2 inh CRC = Confirmation Concentration-Response Assay for Inhibitors of Human Muscle isoform 2 Pyruvate Kinase; Potency, µM (series often up to 57.5 µM), for inactives: top-dose activity change, negative = inhibition, actives largely listed as inhibitors; shares compounds with PKM2 inh; hit rate 50% among 55; purified hPK-M2, Kinase-Glo ATP luminescence, 1 h
PKM2 FLuc cs = Secondary assay for Inhibitors of Human Pyruvate Kinase M2 isoform: FLuc Counterscreen; hit rate 30% among 55; Potency, µM (series often up to 57.5 µM), without a hit: top-dose activity, negative = inhibition, most hits filed as inhibitors; shares compounds with PKM2 inh; AID 2265, 2010; Kinase-Glo firefly luciferase, luminescence, 8 min
PKM2 LDH couple = Secondary assay for Inhibitors of Human Pyruvate Kinase M2 isoform. 55 tested, under 10 active. Potency, µM (top dose mostly 57.5 µM), inactives show top-dose activity change, negative = inhibition, hits mostly inhibitors. shares compounds with PKM2 inh. AID 2267, 2010. purified hPK-M2, LDH-coupled NADH fluorescence kinetic
Active calls of the source: *; ? = inconclusive; nt = no result shown. Calls follow the shape of the dose curve; as a rule, active = well fitted curve in the direction sought with a large enough effect; inconclusive = small, poorly fitted or top-dose-only effect, or another doubt; inactive = no such curve, though single readings can be large; an effect the other way counts as inactive or inconclusive.

SMILES	PKM2 inh	others
COc1ccc(C(=O)NCCN2C(=O)S/C(=C\c3cccnc3)C2=O)c(OC)c1OC	60%
CC(C)c1ccc(S(=O)(=O)Nc2ccc(SC(F)F)cc2)cc1	32%
Cc1nn(CC(=O)N/N=C/c2ccc3c(c2)OCO3)c(C)c1Br	31%
CCOC(=O)Cc1csc(NC(=O)CSc2nnc(C(C)C)n2CC)n1	31%
Cc1ccc2nc(-c3ccc(C)o3)c(Nc3ccc(Cl)cc3)n2c1	nt	PKM2 inh CRC=21%;PKM2 FLuc cs=-1%;PKM2 LDH couple=?
CC(=O)c1c(C)[nH]c(C(=O)Nc2ccc(Cl)c(S(=O)(=O)N3CCOCC3)c2)c1C	47%
COc1ccc(Nc2c(-c3ccc(C)o3)nc3ccccn23)cc1	nt	PKM2 inh CRC=11%;PKM2 FLuc cs=5%;PKM2 LDH couple=10%
Cc1ccc(S(=O)(=O)Cc2sc3ccccc3[n+]2C)cc1	48%
Cn1cccc1CC(=O)N/N=C/C=C/c1ccco1	48%
CCOC(=O)Cc1nn2c(=O)cc(C)nc2s1	30%
O=C(N/N=C/c1ccncc1)c1cc([N+](=O)[O-])cc([N+](=O)[O-])c1O	31%
CC(NC(=O)Cn1nnc(-c2ccncc2)n1)c1ccccc1 (configuration not stated)	-4%
Cc1ccc(S(=O)(=O)c2c(N)n(Cc3ccco3)c3nc4ccccc4nc23)cc1C	38%
COc1ccc(-c2nc3ccccn3c2Nc2ccccc2C)cc1	nt	PKM2 inh CRC=?;PKM2 FLuc cs=0%;PKM2 LDH couple=-28%
Cc1cc(NN)nc(NS(=O)(=O)c2ccc(Cl)cc2)n1	45%
Cc1cccc2cc(C#N)c(NCCNS(=O)(=O)c3ccccc3)nc12	51%
COc1ccc(-c2ccc(Nc3ccc(C(=O)N4CCOCC4)cc3)nn2)cc1OC	5%
COC(=O)C(CC(=O)c1ccc(Br)cc1)n1ccnc1 (configuration not stated)	51%
CCOc1ccc(C(=O)O/N=C(\N)c2ccccn2)cc1	7.9µM*	PKM2 inh CRC=5.8µM*;PKM2 FLuc cs=6.5µM*;PKM2 LDH couple=-10%
O=C(Nc1cc([N+](=O)[O-])ccc1N1CCCC1)c1ccco1	49%
Cc1ccc(Nc2c(-c3ccc(C)s3)nc3cccc(C)n23)cc1	nt	PKM2 inh CRC=?;PKM2 FLuc cs=0%;PKM2 LDH couple=16%
O=C(N/N=C/c1ccc(F)cc1)c1cc(-c2ccco2)nc2ccccc12	74%
CCC(C)NC(=S)N1CCN(Cc2ccccc2)CC1 (configuration not stated)	-3%
COc1ccc(-c2nn(-c3ccccc3)cc2/C=N/NS(=O)(=O)c2ccccc2)cc1	1%
Cn1c(C(=O)NCc2ccc3c(c2)OCO3)cc2sccc21	42%
SMILES	PKM2 inh	others
Cc1ccc(CCNS(=O)(=O)c2cc3c(cc2C)NC(=O)CO3)cc1	62%
O=C(COc1ccc(Br)cc1F)N1CCN(c2ncccn2)CC1	-2%
O=C(Nc1nc2ccccc2n1CCOc1ccccc1)c1ccco1	-6%
Cc1ccc2nc(-c3ccc(C)o3)c(NC3CCCC3)n2c1	nt	PKM2 inh CRC=11%;PKM2 FLuc cs=1%;PKM2 LDH couple=?
C(=N\n1cnnc1)/c1ccccn1	-9%
Cc1occc1-c1nnc(SCC(=O)c2c[nH]c3ccccc23)n1C	90%
COC(=O)[C@@]1(Cc2ccc(F)cc2)[C@H]2c3cc(C(=O)N4CCCC4)n(CCc4ccc(O)c(O)c4)c3C[C@H]2CN1C(=O)c1ccccc1	42%
Cc1ccccc1Nc1c(-c2ccccc2)nc2cccc(C)n12	nt	PKM2 inh CRC=4%;PKM2 FLuc cs=-2%;PKM2 LDH couple=?
COc1cccc(-c2noc(CCC(=O)Nc3cccnc3)n2)c1	38%
Cc1ccc(-c2nc3cnccn3c2Nc2ccc3c(c2)OCCO3)o1	49%
CN(Cc1ccon1)Cc1cn(C)nc1-c1cccc(Cl)c1	10µM*	PKM2 inh CRC=6%;PKM2 FLuc cs=-1%;PKM2 LDH couple=-9%
Cc1ccc(-n2[nH]c(C)c(/C=N/c3ccccn3)c2=O)cc1	11µM*	PKM2 inh CRC=?;PKM2 FLuc cs=?;PKM2 LDH couple=-11%
CNCc1nc2ccccc2[nH]1	59%
COC(=O)c1cc(C(=O)c2cccc(Cl)c2Cl)cn1C	80%
Cc1ccc2cc(C#N)c(N3CCCC3)nc2c1C	43%
Cc1ccc(Nc2c(-c3ccsc3)nc3c(C)cccn23)cc1	nt	PKM2 inh CRC=8%;PKM2 FLuc cs=-1%;PKM2 LDH couple=?
COc1ccc(C(=O)Nc2ncc3c(n2)CC(c2ccco2)CC3=O)cc1 (configuration not stated)	38%
O=C(CSc1nc2c(c(=O)[nH]1)CN(Cc1ccc(F)cc1)CC2)Nc1ccc(F)cc1	72%
COc1cc2c(cc1OC)/C(=C/C(=O)N1CCOCC1)NC(C)(C)C2	75%
Cc1ccccc1-c1nc(-c2ccccn2)no1	8.9µM*	PKM2 inh CRC=12µM*;PKM2 FLuc cs=5.2µM*;PKM2 LDH couple=-3%
O=C(CN1C(=O)/C(=C2\SC(=S)N(CCS(=O)(=O)O)C2=O)c2ccccc21)Nc1cccc(Br)c1	45%
COc1ccc(-c2nc3cccc(C)n3c2Nc2ccc(C)cc2)cc1	nt	PKM2 inh CRC=6%;PKM2 FLuc cs=-3%;PKM2 LDH couple=?
O=C(/C=C\c1ccco1)c1ccc(NC(=O)c2ccco2)cc1	50%
CCOC(=O)CSc1nc2c(sc3ccc([N+](=O)[O-])cc32)c(=O)n1Cc1ccco1	39%
c1ccc(-c2nc(-c3ccco3)cs2)nc1	41%
SMILES	PKM2 inh	others
Cc1ccc(-c2nc3ccccn3c2Nc2ccccc2C)o1	nt	PKM2 inh CRC=10%;PKM2 FLuc cs=2%;PKM2 LDH couple=4.6µM*
CCOc1ccc(C(=O)Nc2cc(C)ccn2)cc1	14µM*
CCOC(=O)c1c(NS(=O)(=O)c2cccc(OC)c2)sc2c1CCC2	82%
O=C1S/C(=C\c2ccc(N3CCOCC3)o2)C(=O)N1Cc1c(F)cccc1Cl	129%
COCCCn1c(SCC(=O)Nc2ccc(NC(=O)c3ccco3)c(OC)c2)nc2ccccc2c1=O	-1%
CCS(=O)(=O)N1CCC(C(=O)NCc2cccc(OC)c2)CC1	31%
O=S(=O)(c1ccc(F)cc1)N1CCN(S(=O)(=O)c2cccs2)CC1	46%
Cc1cc(=O)[nH]c(SCC(=O)Nc2cccc3ccccc23)c1C#N	39%
COc1ccccc1NS(=O)(=O)c1ccc2oc(=O)ccc2c1	39%
O=c1[nH]c2ccc(N/C(=N/S(=O)(=O)c3ccccc3)c3ccccc3)cc2[nH]1	43%
Cc1ccc(Nc2c(-c3ccsc3)nc3cccc(C)n23)cc1	nt	PKM2 inh CRC=4%;PKM2 FLuc cs=-4%;PKM2 LDH couple=?
COc1ccc(-c2cn3ccccc3n2)cc1OC	8.9µM*	PKM2 inh CRC=?;PKM2 FLuc cs=?;PKM2 LDH couple=?
O=c1c2ccccc2sn1-c1cc(S(=O)(=O)N2CCOCC2)ccc1N1CCCC1	3.5µM*	PKM2 inh CRC=6.5µM*;PKM2 FLuc cs=1%;PKM2 LDH couple=?
COc1ccc2nc(Cl)c(C3CC(c4ccco4)=NN3C(=O)CCCC(=O)O)cc2c1 (configuration not stated)	101%
Cc1[nH]c2ccccc2c1C(=O)CSc1ccccn1	44%
Nc1nonc1-n1nnc(C(=O)N/N=C/c2ccccc2Cl)c1CSc1ccccc1	13%
O=C(Cn1cc2c(n1)CCCC2)NCc1ccccn1	0%
Cc1nc2cc(-c3ccccc3)sc2c(=O)n1N	3.5µM*	PKM2 inh CRC=3.7µM*;PKM2 FLuc cs=2.6µM*;PKM2 LDH couple=-5%
COc1ccc(NS(=O)(=O)c2ccc(Cl)c(N)c2)cc1Br	77%
